# The list is not random: actives were taken first. Their share in the collection is about 6.9%.
# Mdm2-MdmX inh – disrupts the human Mdm2-MdmX interaction | O15151+Q00987 | SaOS-2 split-luciferase Mdm2/MdmX complementation, luminescence | inhibition, % at 8 µM | 3% of 330,000 active;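 active = inhibition of at least 50% at 8 µM in the primary screen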
# GRIN3A LBD mod – NR3A (human) ligand-binding domain modulation; NR3A LBD differential scanning fluorimetry, Tm shift; 0% = protein alone, 100% = glycine-bound protein; Tm shift relative to glycine control, % at 25 µM; 2.5% of 340,000 active; AID 1259313;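 active = melting temperature shift of at least 10% of the positive control shift, at one fixed dose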
# MPTP inh – permeability transition pore inhibition | isolated mouse mitochondria, Ca2+ swelling absorbance, 30 min | inhibition, % at 10 µM | 1.4% of 360,000 active;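 active = inhibition of 50% or more, scaled per plate between neutral and stimulator controls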;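 note: 0% = DMSO wells given calcium and 100% = 1 mM EGTA wells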
# Beta apoptosis – blocks beta cell apoptosis. INS-1E cytokine-induced death, ATP luminescence, 48 h; percent of positive-control rescue, neutral wells zero. protection from apoptosis, % (no concentration beside the values). 0.8% of 300,000 active;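 active = Every replicate reaches about 75%, or at least half do and their mean reaches it too, limit read from the data; inconclusive = At least half of replicates reach the limit but their mean does not; inactive = Under half of replicates reach the limit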;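 note: 0% = cytokine-treated negative control wells and 100% = positive control rescue; higher means more ATP so stronger rescue from cytokine killing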
# CSC inhib – blocks cancer stem cells. cancer stem cell-like cells viability, luminescence. inhibition, % at 7.5 µM. 1.1% of 300,000 active. AID 2717; in the data active = inhibition above about 75%; inconclusive = no clear call, values can overlap the other calls; tested in HMLE shEcad cells
# SKKanGAS inh – inhibitors of SKKanGAS S. pyogenes growth in kanamycin (SK-promoter or general growth effect); BacTiter-Glo, 6 h; inhibition, % at 7.5 µM; 1.3% of 300,000 active; AID 1662;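 active = mean replicate score, as percent of positive control median, at least 50; inconclusive = mean below 50 but one replicate at or above 50; inactive = mean and every replicate below 50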;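 note: strain carries kanamycin resistance gene driven by streptokinase promoter and grows in 40 µg/ml kanamycin; loss of luminescence reflects streptokinase promoter inhibition or plain growth inhibition; 0% = median of DMSO wells and 100% = positive control at its reference dose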
# Active calls of the source: *; ? = inconclusive; / = no result shown.
SMILES,Mdm2-MdmX inh,GRIN3A LBD mod,MPTP inh,Beta apoptosis,CSC inhib,SKKanGAS inh
CCOc1cc(C(=O)N2CCCN(C)CC2)cc(OCC)c1OCC,-11,0,0,0,-3,3
Nc1ccc(-c2nc3ccccc3[nH]2)cc1,-38,-5,-1,/,5,-3
COc1ccc(N(C(=O)CCl)C(C(=O)NCCc2ccccc2)c2cccs2)cc1 (stereo not drawn),/,10,2,-4,111*,-5
Cc1nnc(N2C(=O)C(=O)/C(=C(/O)c3ccc4c(c3)OCCO4)C2c2ccc(F)cc2)s1 (stereo not drawn),10,0,1,-7,-7,7
COc1ccc(/C=N\NC(=O)c2ccccc2OC)cc1COc1c(F)c(F)c(F)c(F)c1F,5,-4,0,0,11,39
Cc1ccc(/C=C2/NC(=O)N(Cc3ccccc3)C2=O)s1,-45,0,0,-2,-9,-5
Cc1ccc(NC(=O)CSc2nnc(NC(=O)c3ccc(S(=O)(=O)N4CCOCC4)cc3)s2)cc1,-28,28*,2,1,2,5
C=CCn1c(SCC(=O)c2[nH]c(C)c(C(=O)OCC)c2C)nc2scc(-c3ccc(OC)c(OC)c3)c2c1=O,/,-2,-1,95*,93*,20
Cc1cc(C)cc(NC(=S)NN)c1,-25,-3,3,15,-16,4
O=[N+]([O-])/C=C/c1cn(Cc2ccc(F)cc2)c2ccccc12,22,-8,0,78*,137*,4
O=C1c2ccccc2S(=O)(=O)N1Cc1nnc(-c2ccccc2Br)o1,/,0,-1,/,/,4
S=C(Nc1ccc(Br)cc1)N1CCN(c2ccccn2)CC1,3,2,7,-8,-8,-1
COc1cccc(/C=C/C(=O)Nc2ccc3c(c2)OCCO3)c1OC,-140,20*,-2,-8,15,-15
NC(=O)c1ccc(NS(=O)(=O)c2ccc3ccccc3c2)cc1,9,12*,0,-1,-8,2
C[C@H](N)C(=O)NC[C@H]1O[C@@H](n2cnc3c(N)ncnc32)[C@H](O)[C@@H]1O,18,3,0,/,/,/
Cc1ccc(C#N)c(SCc2cc3c(cc2Cl)OCO3)n1,24,1,0,-4,1,-2
COc1cc(C(O)c2nc(-c3cc(F)cc(F)c3)cs2)ccc1F (stereo not drawn),/,/,4,/,/,/
CCC(=O)Nc1ccc(C(=O)N/N=C/c2ccc([N+](=O)[O-])cc2)cc1,-14,16*,0,4,2,3
O=C(CN(CCc1ccccc1)S(=O)(=O)c1ccc(Cl)cc1)N/N=C/c1ccc2c(c1)OCO2,19,13*,7,-1,-5,2
CCNC(=S)N/N=C/c1cn(Cc2ccc(F)cc2)c2ccccc12,29,-1,8,6,90*,22
CCCC[n+]1c(-c2ccc(Cl)cc2Cl)csc1Nc1ccccc1,30,-5,5,-2,52,5
CCOc1ccc(Nc2nc(N)c3ccccc3n2)cc1,-5,28*,-1,/,/,60*
Cc1[nH]n(-c2cccc3ccccc23)c(=O)c1/C=N/NC(=O)c1cccc([N+](=O)[O-])c1,20,-3,6,7,10,53*
CCOC(=O)c1nnn(-c2nonc2N)c1-c1ccc(F)cc1,8,0,2,-3,/,1
NS(=O)(=O)c1ccc(-c2ccc(/C=N/Nc3ccc(C(=O)O)cc3)o2)cc1,-9,3,4,-1,8,17
O=C(NNC(=O)c1ccc(Oc2ccc(C3SCCS3)cc2)o1)c1ccc(Cl)cc1,18,2,22,2,29,7
CCN(c1ccccc1)S(=O)(=O)c1ccc(C(=O)Nc2nnc(-c3ccco3)o2)cc1,42,-4,0,1,87*,63*
Cc1cc2nc3n(c2cc1C)CC1CC(C(=O)NCCc2cccs2)N(C)C31 (stereo not drawn),21,13*,0,0,12,0
c1ccc(-c2oc3ncnc(NCCCN4CCOCC4)c3c2-c2ccccc2)cc1,16,-3,-1,-5,25,15

# Screens: PubChem, several laboratories
